Experimental data as given in PubChem BioAssay (EPA / NIEHS).
Results filed as inconclusive are left out. The source made the active and inactive calls. How the source made its calls, unless noted: active means hit-call score of the fitted dose curve at least 0.9, where 1 is the maximum; inactive means score below 0.9.

Assays:
[1] = BSK_LPS_PGE2: BioMAP Diversity Plus: LPS Assay for Prostaglandin E2 (PGE2) Biomarker Activity (AID 2283082); details: primary human HUVEC with PBMC; actives raise or lower the signal;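 on AC50: secreted prostaglandin E2 measured by ELISA in LPS-stimulated co-culture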
How it was run: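 Endpoint derived from bidirectional curve fitting versus DMSO of ELISA-measured PGE2 in LPS-stimulated human primary vascular co-culture (HUVEC with PBMC) harvested at 24 h.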

[2] = read-out: Macrophage colony-stimulating factor (MCSF), CSF1 (gene 1435); assay: BSK_LPS_MCSF: BioMAP Diversity Plus: LPS Assay for Macrophage colony-stimulating factor (MCSF) Biomarker Activity (AID 2283083); details: primary human HUVEC with PBMC; actives raise or lower the signal
How it was run: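 HUVEC–PBMC co-culture, M-CSF measured by ELISA 24 h after chemical dosing. Fitted in both directions relative to DMSO as negative control; overt cytotoxicity assessed by SRB total-protein staining in parallel cultures.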

[3] = read-out: Tissue Factor, F3 (gene 2152); assay: BSK_LPS_TissueFactor: BioMAP Diversity Plus: LPS Assay for Tissue Factor Biomarker Activity (AID 2283084); details: primary human HUVEC with PBMC; actives raise or lower the signal
How it was run: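 Human umbilical vein endothelial cells co-cultured with PBMC were dosed with compound. Cell-surface CD142 was measured by ELISA 24 h later. Activity was fitted bidirectionally against DMSO, with SRB total-protein staining in parallel cultures for cytotoxicity.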

[4] = read-out: Tumor necrosis factor (Homo sapiens) (UniProt P01375); assay: BSK_LPS_TNFa: BioMAP Diversity Plus: LPS Assay for Tumour Necrosis Factor alpha (TNFa) Biomarker Activity (AID 2283085); details: primary human HUVEC with PBMC; actives raise or lower the signal
How it was run: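 Primary human vascular co-culture of HUVEC and PBMC; TNFa ELISA 24 h after treatment, analysed as increase or decrease relative to DMSO control.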

[5] = read-out: Vascular cell adhesion molecule 1 (VCAM1), VCAM1 (gene 7412); assay: BSK_LPS_VCAM1: BioMAP Diversity Plus: LPS Assay for Vascular cell adhesion molecule 1 (VCAM1) Biomarker Activity (AID 2283086); details: primary human HUVEC with PBMC; actives raise or lower the signal
How it was run: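 Primary human vascular co-culture (umbilical vein endothelium plus PBMC) stimulated with LPS received chemical; 24 h later VCAM-1 was read by ELISA. Overt cytotoxicity was assessed by sulforhodamine B staining of parallel cultures at the same time point.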

[6] = read-out: CD38, CD38 (gene 952); assay: BSK_SAg_CD38: BioMAP Diversity Plus: SAg Assay for CD38 Biomarker Activity (AID 2283087); details: primary human HUVEC with PBMC; actives raise or lower the signal
How it was run: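 Fluorescence ELISA of cell-surface CD38 served as the read-out, with either increase or decrease fitted against DMSO controls. Cells were a human umbilical vein endothelium plus PBMC co-culture under SEB/TSST-1 stimulation, measured 24 h after dosing.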

[7] = read-out: CD40, CD40 (gene 958); assay: BSK_SAg_CD40: BioMAP Diversity Plus: SAg Assay for CD40 Biomarker Activity (AID 2283088); details: primary human HUVEC with PBMC; actives raise or lower the signal
How it was run: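 HUVEC plus PBMC co-culture, superantigen-activated, with CD40 read by ELISA 24 h after dosing. Curves fitted in both directions against DMSO. Overt cytotoxicity checked by parallel SRB total-protein staining.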

[8] = read-out: CD69, CD69 (gene 969); assay: BSK_SAg_CD69: BioMAP Diversity Plus: SAg Assay for CD69 Biomarker Activity (AID 2283089); details: primary human HUVEC with PBMC; actives raise or lower the signal;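 on AC50: cell surface CD69 protein quantified by ELISA with fluorescence detection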
How it was run: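 Primary human vascular co-culture (umbilical vein endothelium with peripheral blood mononuclear cells) exposed to test chemical for 24 h. CD69 levels quantified by fluorescence ELISA; DMSO served as negative control for bidirectional fitting.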

[9] = read-out: Monocyte Chemoattractant Protein-1 (MCP1), CCL2 (gene 6347); assay: BSK_SAg_MCP1: BioMAP Diversity Plus: SAg Assay for Monocyte Chemoattractant Protein-1 (MCP1) Biomarker Activity (AID 2283090); details: primary human HUVEC with PBMC; actives raise or lower the signal
How it was run: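 MCP-1 levels in the endothelial–PBMC SAg co-culture were quantified by ELISA at 24 h post-dosing; both increases and decreases versus DMSO scored. Cytotoxicity monitored by SRB total protein in parallel cultures.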

[10] = read-out: E-selectin (Homo sapiens) (UniProt P16581); assay: BSK_SAg_Eselectin: BioMAP Diversity Plus: SAg Assay for Eselectin Biomarker Activity (AID 2283091); details: primary human HUVEC with PBMC; actives raise or lower the signal
How it was run: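 Human umbilical vein endothelial cells co-cultured with peripheral blood mononuclear cells, SAg system. E-selectin is measured by ELISA 24 h after dosing and fitted bidirectionally against DMSO. Cytotoxicity is checked by SRB staining of parallel cultures.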

[11] = read-out: Monokine induced gamma interferon (MIG), CXCL9 (gene 4283); assay: BSK_SAg_MIG: BioMAP Diversity Plus: SAg Assay for Monokine induced gamma interferon (MIG) Biomarker Activity (AID 2283092); details: primary human HUVEC with PBMC; actives raise or lower the signal
How it was run: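 Endothelial cells and PBMC were co-cultured, exposed to test chemicals, and sampled 24 h later. MIG was measured by ELISA, and responses were fitted in both directions relative to DMSO.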

[12] = BSK_SAg_PBMCCytotoxicity: PBMC Cytotoxicity Assessment in the BioMAP Diversity Plus: SAg Assay (AID 2283093); details: primary human HUVEC with PBMC;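 further: PBMC viability measured as Alamar Blue reduction fluorescence at 546/580 nm; fitted both ways against DMSO so a hit may be loss or gain of signal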;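 on AC50: PBMC superantigen activated with SEB plus TSST-1 one hour after compound addition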
How it was run: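 HUVEC/PBMC co-culture; PBMC exposed to chemical 1 h before SEB and TSST-1 activation (20 ng/mL each), incubated 90 h, then Alamar Blue 6 h, fluorescence 546/580 nm. Bidirectional fit versus DMSO baseline.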

[13] = read-out: Interleukin-8 (IL8), CXCL8 (gene 3576); assay: BSK_SAg_IL8: BioMAP Diversity Plus: SAg Assay for Interleukin-8 (IL8) Biomarker Activity (AID 2283094); details: primary human HUVEC with PBMC; actives raise or lower the signal
How it was run: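 In this co-culture of human umbilical vein endothelium with peripheral blood mononuclear cells, IL-8 is assayed by ELISA at 24 h. DMSO serves as baseline for bidirectional curve fitting.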

[14] = BSK_SAg_Proliferation: Cell Proliferation Assessment in the BioMAP Diversity Plus: SAg Assay (AID 2283095); details: primary human HUVEC with PBMC;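 further: relative cell number as total protein by SRB absorbance in sub-confluent culture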
How it was run: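 Readout is SRB-stained protein (560 nm) in a primary human HUVEC and PBMC co-culture; sub-confluent cultures are read at 96 h. Activity is fitted bidirectionally using DMSO as baseline.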

[15] = BSK_SAg_SRB: Viability Assessment in the BioMAP Diversity Plus: SAg Assay (AID 2283096); details: primary human HUVEC with PBMC;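 further: cells read one day after compound addition; hits may be either gain or loss of signal compared with DMSO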
How it was run: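 Human umbilical vein endothelial cells co-cultured with PBMC, read 24 h after compound dosing. Total protein measured by sulforhodamine B staining (0.1% SRB after 10% TCA fixation, absorbance 560 nm); bidirectional fit versus DMSO baseline.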

[16] = molecular target: human CYP19A1, CYP19A1 (gene 1588) (UniProt P11511); assay: NVS_ADME_hCYP19A1: NovaScreen (NVS) CYP450-related Enzyme Activity (ADME) Assay for human CYP19A1 (AID 2283098; active means hit-call score of the fitted dose curve at least 0.9, where 1 is the maximum)
human CYP19A1, CYP19A1 (gene 1588), sequence (P11511 whole entry, looked up): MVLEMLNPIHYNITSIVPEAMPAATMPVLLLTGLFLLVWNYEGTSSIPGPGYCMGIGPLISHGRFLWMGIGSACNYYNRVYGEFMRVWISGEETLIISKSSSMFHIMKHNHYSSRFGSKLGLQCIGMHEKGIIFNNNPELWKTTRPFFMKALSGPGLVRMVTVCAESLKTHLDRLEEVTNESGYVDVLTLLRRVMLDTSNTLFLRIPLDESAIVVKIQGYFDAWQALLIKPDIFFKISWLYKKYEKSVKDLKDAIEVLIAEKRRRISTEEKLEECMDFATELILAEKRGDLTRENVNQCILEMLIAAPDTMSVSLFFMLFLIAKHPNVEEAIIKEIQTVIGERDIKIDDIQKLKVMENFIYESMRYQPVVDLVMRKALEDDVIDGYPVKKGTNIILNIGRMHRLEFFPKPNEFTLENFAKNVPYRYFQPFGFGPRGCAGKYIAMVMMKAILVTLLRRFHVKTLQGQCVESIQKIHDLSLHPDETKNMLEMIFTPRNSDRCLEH
How it was run: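 Recombinant enzyme in a cell-free format, read 0.5 h after dosing by fluorescence from a fluorogenic substrate. Loss of signal was fitted against acetonitrile as baseline. Primary screen in duplicate at 10 uM, actives then tested in concentration series.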

[17] = molecular target: human CYP1A1, CYP1A1 (gene 1543) (UniProt P04798); assay: NVS_ADME_hCYP1A1: NovaScreen (NVS) CYP450-related Enzyme Activity (ADME) Assay for human CYP1A1 (AID 2283100; active means hit-call score of the fitted dose curve at least 0.9, where 1 is the maximum)
human CYP1A1, CYP1A1 (gene 1543), sequence (P04798 whole entry, looked up): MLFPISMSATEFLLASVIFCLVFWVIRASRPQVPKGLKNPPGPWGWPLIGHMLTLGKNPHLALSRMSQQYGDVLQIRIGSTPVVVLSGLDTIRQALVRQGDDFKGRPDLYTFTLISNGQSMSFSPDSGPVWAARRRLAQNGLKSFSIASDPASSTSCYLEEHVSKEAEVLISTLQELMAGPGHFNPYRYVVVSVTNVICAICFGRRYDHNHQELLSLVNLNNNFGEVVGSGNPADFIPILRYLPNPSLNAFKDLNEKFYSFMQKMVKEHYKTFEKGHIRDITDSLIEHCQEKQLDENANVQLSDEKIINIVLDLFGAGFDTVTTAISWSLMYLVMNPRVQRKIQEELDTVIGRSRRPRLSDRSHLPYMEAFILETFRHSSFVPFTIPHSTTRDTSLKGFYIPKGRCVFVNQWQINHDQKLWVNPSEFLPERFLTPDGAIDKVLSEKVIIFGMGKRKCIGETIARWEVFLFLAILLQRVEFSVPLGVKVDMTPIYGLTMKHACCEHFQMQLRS
How it was run: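 Recombinant CYP1A1 with a fluorogenic substrate, cell-free, read 1 h after dosing; acetonitrile as negative control. Single-concentration screen at 10 uM in duplicate, then concentration-response up to 20 uM for chemicals meeting ~30% inhibition threshold.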

[18] = molecular target: human CYP2A6, CYP2A6 (gene 1548) (UniProt P11509); assay: NVS_ADME_hCYP2A6: NovaScreen (NVS) CYP450-related Enzyme Activity (ADME) Assay for human CYP2A6 (AID 2283099; active means hit-call score of the fitted dose curve at least 0.9, where 1 is the maximum)
human CYP2A6, CYP2A6 (gene 1548), sequence (P11509 whole entry, looked up): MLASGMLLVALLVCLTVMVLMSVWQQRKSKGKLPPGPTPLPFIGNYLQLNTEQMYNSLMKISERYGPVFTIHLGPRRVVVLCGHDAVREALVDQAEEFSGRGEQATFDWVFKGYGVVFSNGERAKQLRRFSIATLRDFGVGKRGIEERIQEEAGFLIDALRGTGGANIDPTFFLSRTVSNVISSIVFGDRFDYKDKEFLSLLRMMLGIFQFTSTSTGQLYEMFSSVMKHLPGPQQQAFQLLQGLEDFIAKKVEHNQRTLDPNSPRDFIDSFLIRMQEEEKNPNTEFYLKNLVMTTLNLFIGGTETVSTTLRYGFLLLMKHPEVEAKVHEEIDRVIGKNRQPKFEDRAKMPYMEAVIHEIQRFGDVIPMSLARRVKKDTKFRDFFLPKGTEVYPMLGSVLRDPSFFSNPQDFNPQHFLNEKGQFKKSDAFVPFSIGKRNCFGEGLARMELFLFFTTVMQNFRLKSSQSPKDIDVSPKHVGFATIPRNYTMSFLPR
How it was run: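 Recombinant human CYP2A6 expressed in insect cells, cell-free; fluorogenic substrate turnover read by fluorescence intensity 0.5 h after dosing. Primary screen 10 uM in duplicate, then concentration-response up to 20 uM; acetonitrile as negative control.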

[19] = molecular target: human CYP2B6, CYP2B6 (gene 1555) (UniProt P20813); assay: NVS_ADME_hCYP2B6: NovaScreen (NVS) CYP450-related Enzyme Activity (ADME) Assay for human CYP2B6 (AID 2283101; active means hit-call score of the fitted dose curve at least 0.9, where 1 is the maximum)
human CYP2B6, CYP2B6 (gene 1555), sequence (P20813 whole entry, looked up): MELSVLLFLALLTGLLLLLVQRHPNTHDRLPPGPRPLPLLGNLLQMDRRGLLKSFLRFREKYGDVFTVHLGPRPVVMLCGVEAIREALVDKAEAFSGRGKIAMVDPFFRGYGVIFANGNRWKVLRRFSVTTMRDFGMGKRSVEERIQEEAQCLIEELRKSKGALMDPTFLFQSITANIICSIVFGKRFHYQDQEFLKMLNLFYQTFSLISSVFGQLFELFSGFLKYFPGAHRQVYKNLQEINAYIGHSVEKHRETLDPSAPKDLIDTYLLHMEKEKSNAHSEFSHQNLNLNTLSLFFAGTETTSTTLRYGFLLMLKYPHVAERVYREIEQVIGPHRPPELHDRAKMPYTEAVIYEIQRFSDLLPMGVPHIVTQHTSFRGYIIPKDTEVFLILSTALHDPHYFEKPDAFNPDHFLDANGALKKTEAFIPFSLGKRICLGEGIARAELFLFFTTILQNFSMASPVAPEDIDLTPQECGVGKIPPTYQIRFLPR
How it was run: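 Cell-free recombinant enzyme assay with a fluorogenic substrate; fluorescence intensity read 1 hour after dosing. Loss of signal relative to acetonitrile negative control indicates inhibition. Primary screen run in duplicate at 10 uM, actives then tested in concentration series.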

Measured: AC50

Tumor necrosis factor (Homo sapiens), sequence (P01375 whole entry, looked up): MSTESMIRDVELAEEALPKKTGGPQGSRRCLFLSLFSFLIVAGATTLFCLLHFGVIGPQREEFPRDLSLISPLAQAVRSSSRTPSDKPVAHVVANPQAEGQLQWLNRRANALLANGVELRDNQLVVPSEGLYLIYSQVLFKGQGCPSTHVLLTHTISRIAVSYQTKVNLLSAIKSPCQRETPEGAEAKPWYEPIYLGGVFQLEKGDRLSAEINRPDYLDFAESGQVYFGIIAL
E-selectin (Homo sapiens), sequence (P16581 whole entry, looked up): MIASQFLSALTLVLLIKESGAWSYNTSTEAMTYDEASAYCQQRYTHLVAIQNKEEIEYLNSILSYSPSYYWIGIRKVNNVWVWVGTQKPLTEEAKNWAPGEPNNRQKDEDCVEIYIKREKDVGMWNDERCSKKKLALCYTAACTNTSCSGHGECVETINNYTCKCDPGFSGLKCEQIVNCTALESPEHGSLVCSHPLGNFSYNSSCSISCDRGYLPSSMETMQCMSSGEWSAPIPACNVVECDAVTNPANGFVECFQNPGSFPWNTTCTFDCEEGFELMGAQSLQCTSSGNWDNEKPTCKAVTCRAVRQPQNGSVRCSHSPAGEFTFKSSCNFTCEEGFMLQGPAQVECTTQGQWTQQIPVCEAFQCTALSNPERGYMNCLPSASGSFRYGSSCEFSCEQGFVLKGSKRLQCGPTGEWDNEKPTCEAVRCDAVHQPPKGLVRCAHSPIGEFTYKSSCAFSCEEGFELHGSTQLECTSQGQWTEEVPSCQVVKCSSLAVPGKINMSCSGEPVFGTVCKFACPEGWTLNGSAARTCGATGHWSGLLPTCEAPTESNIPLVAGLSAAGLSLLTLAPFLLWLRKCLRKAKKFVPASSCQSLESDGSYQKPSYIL

CN1CCC[C@H]1c1cccnc1
not listed: [16] | [17] | [18] | [19]
inactive: all other assays above

CCCCCCCCCCCCCCCS(=O)(=O)Oc1ccccc1
active: [12] 5.98 µM | [14] 6.39 µM
not listed: [16] | [17] | [18] | [19]
inactive: all other assays above

Cc1cc(CCN2CCN(c3nsc4ccccc34)CC2)cc2c1NC(=O)CC2(C)C
active: [1] 5.37 µM | [2] 15.3 µM | [3] 32.8 µM | [4] 8.98 µM | [5] 26 µM | [6] 13.4 µM | [7] 14.2 µM | [8] 14.4 µM | [9] 11.3 µM | [10] 11.8 µM | [11] 17.3 µM | [12] 13 µM | [13] 20 µM | [14] 8.05 µM | [15] 33.9 µM
inactive: [16] | [17]

CC(C)(C)c1cccc(C(C)(C)C)c1O
not listed: [8] | [16] | [17] | [18] | [19]
inactive: all other assays above

CN(C)C=O
not listed: [16] | [17] | [18] | [19]
inactive: all other assays above

N#C[C@@H]1CC(F)(F)CN1C(=O)CNC1CC2CCC(C1)N2c1ncccn1 (stereo not given in full)
active: [1] 0.939 µM | [2] 2.33 µM | [6] 4.4 µM | [7] 4.8 µM | [8] 4.59 µM | [9] 6.57 µM | [12] 8.08 µM | [13] 7.82 µM | [14] 9.88 µM | [15] 5.45 µM
inactive: [3] | [4] | [5] | [10] | [11]

OC1CCC(C2CCCCC2)CC1 (stereo not given)
not listed: [16] | [17] | [18] | [19]
inactive: all other assays above

COCC(C)O (stereo not given)
not listed: [16] | [17] | [18] | [19]
inactive: all other assays above

CCCOC(=O)c1ccc(O)cc1
active: [1] 9.7 µM
not listed: [16] | [17]
inactive: all other assays above

CC(C)(C)c1cc(C(C)(C)C)c(O)c(C(C)(C)C)c1
active: [3] 20 µM
not listed: [16] | [17] | [18] | [19]
inactive: all other assays above

CC(C)CCCCCCOC(=O)CCCCC(=O)OCCCCCCC(C)C
not listed: [16] | [17] | [18] | [19]
inactive: all other assays above

CCCCCCC(=O)O
not listed: [16] | [17] | [18] | [19]
inactive: all other assays above

C#C[C@]1(O)CC[C@H]2[C@@H]3CCC4=CC(=O)CC[C@@H]4[C@H]3CC[C@@]21C
active: [1] 20 µM | [2] 6.38 µM | [4] 4.11 µM | [5] 8.21 µM | [6] 7.1 µM | [7] 5.45 µM | [9] 5.76 µM | [15] 7.46 µM
inactive: [3] | [10] | [11] | [12] | [13] | [14]

CCCCOCCO
not listed: [8] | [16] | [17] | [18] | [19]
inactive: all other assays above

CCCCCCCCC(=O)O
not listed: [8] | [16] | [17] | [18] | [19]
inactive: all other assays above
